# Tests used:
# Assay in all cases: PBM; 200 nM protein, PBS
# Conditions in all cases: dsDNA, one strand shown
# [1] = target: HESX1 (Homo sapiens, UniProt Q9UBX0 95-180, R165K)
# [2] = target: HESX1 (Homo sapiens, UniProt Q9UBX0 95-180)
# [3] = target: HESX1 (Homo sapiens, UniProt Q9UBX0 95-180, R109Q)
# [4] = target: HESX1 (Homo sapiens, UniProt Q9UBX0 95-180, P111T)
# [5] = target: HESX1 (Homo sapiens, UniProt Q9UBX0 95-180, F115L)
# [6] = target: PRRX1 (Homo sapiens, UniProt P54821 80-166, F113S)
# Chain of PRRX1 (Homo sapiens, UniProt P54821 80-166, F113S) (P54821 80-166 F113S): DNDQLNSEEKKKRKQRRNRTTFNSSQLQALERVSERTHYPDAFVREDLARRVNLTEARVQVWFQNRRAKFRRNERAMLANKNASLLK
# [7] = target: PRRX1 (Homo sapiens, UniProt P54821 80-166)
# Chain of PRRX1 (Homo sapiens, UniProt P54821 80-166) (P54821 80-166): as the sequence (P54821 80-166 F113S) above, with S34F counted along it
# [8] = target: PROP1 (Homo sapiens, UniProt O75360 56-141)
# Chain of PROP1 (Homo sapiens, UniProt O75360 56-141) (O75360 56-141): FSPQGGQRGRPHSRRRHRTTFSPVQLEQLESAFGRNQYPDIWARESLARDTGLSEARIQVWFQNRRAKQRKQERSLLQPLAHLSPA
# [9] = target: PROP1 (Homo sapiens, UniProt O75360 56-141, R99H)
# Chain of PROP1 (Homo sapiens, UniProt O75360 56-141, R99H) (O75360 56-141 R99H): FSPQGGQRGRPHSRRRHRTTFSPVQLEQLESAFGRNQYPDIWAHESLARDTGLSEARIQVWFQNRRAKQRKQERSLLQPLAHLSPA
# [10] = target: PROP1 (Homo sapiens, UniProt O75360 56-141, F88S)
# Chain of PROP1 (Homo sapiens, UniProt O75360 56-141, F88S) (O75360 56-141 F88S): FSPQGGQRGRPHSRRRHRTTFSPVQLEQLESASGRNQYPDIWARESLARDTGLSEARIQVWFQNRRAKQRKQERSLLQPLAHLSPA
# [11] = target: ALX1 (Homo sapiens, UniProt Q15699 118-204, L144V)
# Chain of ALX1 (Homo sapiens, UniProt Q15699 118-204, L144V) (Q15699 118-204 L144V): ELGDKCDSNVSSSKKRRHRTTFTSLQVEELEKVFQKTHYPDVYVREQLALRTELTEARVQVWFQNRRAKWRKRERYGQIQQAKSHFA
# [12] = target: ALX1 (Homo sapiens, UniProt Q15699 118-204, L144R)
# Chain of ALX1 (Homo sapiens, UniProt Q15699 118-204, L144R) (Q15699 118-204 L144R): as the sequence (Q15699 118-204 L144V) above, with V27R counted along it
# [13] = target: ALX1 (Homo sapiens, UniProt Q15699 118-204)
# Chain of ALX1 (Homo sapiens, UniProt Q15699 118-204) (Q15699 118-204): as the sequence (Q15699 118-204 L144V) above, with V27L counted along it
# Chain of HESX1 (Homo sapiens, UniProt Q9UBX0 95-180, F115L) (Q9UBX0 95-180 F115L): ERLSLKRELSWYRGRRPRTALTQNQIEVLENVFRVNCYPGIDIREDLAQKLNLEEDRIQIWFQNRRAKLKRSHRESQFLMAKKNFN
# Chain of HESX1 (Homo sapiens, UniProt Q9UBX0 95-180) (Q9UBX0 95-180): as the sequence (Q9UBX0 95-180 F115L) above, with L21F counted along it
# Chain of HESX1 (Homo sapiens, UniProt Q9UBX0 95-180, P111T) (Q9UBX0 95-180 P111T): as the sequence (Q9UBX0 95-180 F115L) above, with P17T, L21F counted along it
# Chain of HESX1 (Homo sapiens, UniProt Q9UBX0 95-180, R165K) (Q9UBX0 95-180 R165K): as the sequence (Q9UBX0 95-180 F115L) above, with L21F, R71K counted along it
# Chain of HESX1 (Homo sapiens, UniProt Q9UBX0 95-180, R109Q) (Q9UBX0 95-180 R109Q): as the sequence (Q9UBX0 95-180 F115L) above, with R15Q, L21F counted along it
sequence,measurement,setting,value
CGGGCCCG,binding signal,[1],"6.56 upbm affinity estimate (log intensity, higher = more binding, comparable within an allelic series)"
same,binding signal,[2],"6.74 upbm affinity estimate (log intensity, higher = more binding, comparable within an allelic series)"
same,binding signal,[3],"6.76 upbm affinity estimate (log intensity, higher = more binding, comparable within an allelic series)"
same,binding signal,[4],"6.72 upbm affinity estimate (log intensity, higher = more binding, comparable within an allelic series)"
same,binding signal,[5],"6.55 upbm affinity estimate (log intensity, higher = more binding, comparable within an allelic series)"
GCCGTCGC,binding signal,[1],"6.39 upbm affinity estimate (log intensity, higher = more binding, comparable within an allelic series)"
same,binding signal,[6],"9.29 upbm affinity estimate (log intensity, higher = more binding, comparable within an allelic series)"
same,binding signal,[2],"6.51 upbm affinity estimate (log intensity, higher = more binding, comparable within an allelic series)"
same,binding signal,[3],"6.58 upbm affinity estimate (log intensity, higher = more binding, comparable within an allelic series)"
same,binding signal,[4],"6.45 upbm affinity estimate (log intensity, higher = more binding, comparable within an allelic series)"
same,binding signal,[5],"6.53 upbm affinity estimate (log intensity, higher = more binding, comparable within an allelic series)"
same,binding signal,[7],"9.58 upbm affinity estimate (log intensity, higher = more binding, comparable within an allelic series)"
GCCAGACC,binding signal,[1],"6.33 upbm affinity estimate (log intensity, higher = more binding, comparable within an allelic series)"
same,binding signal,[2],"6.38 upbm affinity estimate (log intensity, higher = more binding, comparable within an allelic series)"
same,binding signal,[3],"6.33 upbm affinity estimate (log intensity, higher = more binding, comparable within an allelic series)"
same,binding signal,[4],"6.36 upbm affinity estimate (log intensity, higher = more binding, comparable within an allelic series)"
same,binding signal,[5],"6.43 upbm affinity estimate (log intensity, higher = more binding, comparable within an allelic series)"
CAGGCGCC,binding signal,[1],"6.55 upbm affinity estimate (log intensity, higher = more binding, comparable within an allelic series)"
same,binding signal,[2],"6.51 upbm affinity estimate (log intensity, higher = more binding, comparable within an allelic series)"
same,binding signal,[3],"6.57 upbm affinity estimate (log intensity, higher = more binding, comparable within an allelic series)"
same,binding signal,[4],"6.52 upbm affinity estimate (log intensity, higher = more binding, comparable within an allelic series)"
same,binding signal,[5],"6.58 upbm affinity estimate (log intensity, higher = more binding, comparable within an allelic series)"
CCGTAGGC,binding signal,[1],"6.41 upbm affinity estimate (log intensity, higher = more binding, comparable within an allelic series)"
same,binding signal,[2],"6.44 upbm affinity estimate (log intensity, higher = more binding, comparable within an allelic series)"
same,binding signal,[3],"6.53 upbm affinity estimate (log intensity, higher = more binding, comparable within an allelic series)"
same,binding signal,[4],"6.41 upbm affinity estimate (log intensity, higher = more binding, comparable within an allelic series)"
same,binding signal,[5],"6.48 upbm affinity estimate (log intensity, higher = more binding, comparable within an allelic series)"
GCGAGCGC,binding signal,[1],"6.46 upbm affinity estimate (log intensity, higher = more binding, comparable within an allelic series)"
same,binding signal,[2],"6.44 upbm affinity estimate (log intensity, higher = more binding, comparable within an allelic series)"
same,binding signal,[8],"6.62 upbm affinity estimate (log intensity, higher = more binding, comparable within an allelic series)"
same,binding signal,[3],"6.48 upbm affinity estimate (log intensity, higher = more binding, comparable within an allelic series)"
same,binding signal,[9],"6.66 upbm affinity estimate (log intensity, higher = more binding, comparable within an allelic series)"
same,binding signal,[4],"6.41 upbm affinity estimate (log intensity, higher = more binding, comparable within an allelic series)"
same,binding signal,[10],"6.75 upbm affinity estimate (log intensity, higher = more binding, comparable within an allelic series)"
same,binding signal,[5],"6.54 upbm affinity estimate (log intensity, higher = more binding, comparable within an allelic series)"
ACGCTGCG,binding signal,[1],"6.32 upbm affinity estimate (log intensity, higher = more binding, comparable within an allelic series)"
same,binding signal,[2],"6.32 upbm affinity estimate (log intensity, higher = more binding, comparable within an allelic series)"
same,binding signal,[11],"6.28 upbm affinity estimate (log intensity, higher = more binding, comparable within an allelic series)"
same,binding signal,[12],"6.23 upbm affinity estimate (log intensity, higher = more binding, comparable within an allelic series)"
same,binding signal,[3],"6.51 upbm affinity estimate (log intensity, higher = more binding, comparable within an allelic series)"
same,binding signal,[4],"6.42 upbm affinity estimate (log intensity, higher = more binding, comparable within an allelic series)"
same,binding signal,[5],"6.51 upbm affinity estimate (log intensity, higher = more binding, comparable within an allelic series)"
same,binding signal,[13],"6.21 upbm affinity estimate (log intensity, higher = more binding, comparable within an allelic series)"
CTGCATTA,binding signal,[1],"7.23 upbm affinity estimate (log intensity, higher = more binding, comparable within an allelic series)"
same,binding signal,[2],"7.34 upbm affinity estimate (log intensity, higher = more binding, comparable within an allelic series)"
same,binding signal,[11],"8.85 upbm affinity estimate (log intensity, higher = more binding, comparable within an allelic series)"
same,binding signal,[12],"8.64 upbm affinity estimate (log intensity, higher = more binding, comparable within an allelic series)"
same,binding signal,[4],"7.12 upbm affinity estimate (log intensity, higher = more binding, comparable within an allelic series)"
same,binding signal,[5],"6.71 upbm affinity estimate (log intensity, higher = more binding, comparable within an allelic series)"
same,binding signal,[13],"9.15 upbm affinity estimate (log intensity, higher = more binding, comparable within an allelic series)"
AGGGTCCC,binding signal,[1],"6.51 upbm affinity estimate (log intensity, higher = more binding, comparable within an allelic series)"
same,binding signal,[2],"6.48 upbm affinity estimate (log intensity, higher = more binding, comparable within an allelic series)"
same,binding signal,[3],"6.45 upbm affinity estimate (log intensity, higher = more binding, comparable within an allelic series)"
same,binding signal,[4],"6.51 upbm affinity estimate (log intensity, higher = more binding, comparable within an allelic series)"
same,binding signal,[5],"6.53 upbm affinity estimate (log intensity, higher = more binding, comparable within an allelic series)"
CGCACGCC,binding signal,[1],"6.51 upbm affinity estimate (log intensity, higher = more binding, comparable within an allelic series)"
same,binding signal,[2],"6.47 upbm affinity estimate (log intensity, higher = more binding, comparable within an allelic series)"
same,binding signal,[8],"6.43 upbm affinity estimate (log intensity, higher = more binding, comparable within an allelic series)"
same,binding signal,[3],"6.54 upbm affinity estimate (log intensity, higher = more binding, comparable within an allelic series)"
same,binding signal,[9],"6.77 upbm affinity estimate (log intensity, higher = more binding, comparable within an allelic series)"
same,binding signal,[4],"6.43 upbm affinity estimate (log intensity, higher = more binding, comparable within an allelic series)"
same,binding signal,[10],"6.63 upbm affinity estimate (log intensity, higher = more binding, comparable within an allelic series)"
same,binding signal,[5],"6.48 upbm affinity estimate (log intensity, higher = more binding, comparable within an allelic series)"

# — paper PMC11006913
